RORgamma inh: inhibitors of mouse ROR gamma transcriptional activity; Potency, µM (titrated, usually from 53.6 µM), without a hit: at the top dose activity change, negative = inhibition, actives largely listed as inhibitors; P51450; AID 2551; Drosophila S2 Gal4-RORgamma UAS-luciferase reporter, 20 h; 310,000 compounds, 5.4% hits; note: potency is the fitted concentration of half-maximal effect; % is set by controls: 0 for no effect and ±100 for the full control effect; nearly all actives have a fitted effect of over 60% in size
Target sequence (P51450 whole entry, looked up, the tested form may be a part): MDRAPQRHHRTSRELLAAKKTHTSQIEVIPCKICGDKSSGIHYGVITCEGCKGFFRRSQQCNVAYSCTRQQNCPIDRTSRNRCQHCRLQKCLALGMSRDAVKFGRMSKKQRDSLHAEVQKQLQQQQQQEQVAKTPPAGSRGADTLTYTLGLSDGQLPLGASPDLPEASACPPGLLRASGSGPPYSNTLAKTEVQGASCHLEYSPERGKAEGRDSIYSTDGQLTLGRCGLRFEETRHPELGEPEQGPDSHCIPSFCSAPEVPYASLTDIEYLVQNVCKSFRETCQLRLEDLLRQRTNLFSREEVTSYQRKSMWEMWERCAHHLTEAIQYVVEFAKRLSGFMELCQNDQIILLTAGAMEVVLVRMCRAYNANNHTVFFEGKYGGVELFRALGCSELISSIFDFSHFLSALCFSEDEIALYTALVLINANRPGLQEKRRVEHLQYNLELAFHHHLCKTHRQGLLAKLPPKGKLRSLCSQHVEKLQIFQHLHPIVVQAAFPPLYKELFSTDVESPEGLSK
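Stably transfected Drosophila Schneider cells are the test system, with ROR gamma fused to Gal4 and luciferase under UAS control; luminescence is read after 20 hr of 700 uM copper sulfate induction at ambient temperature.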
Giardia kill: kills Giardia lamblia. Giardia lamblia trophozoite viability. activity change, % at 7.66 µM, hits read low. 340,000 compounds, 0.15% hits. AID 540267; in the data active = activity change below about -80%; inconclusive = between about -30% and that limit;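 note: parasites exposed to compound for two days anaerobically before the ATP read; % is set by controls: 0 for no effect and ±100 for the full control effect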
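Giardia trophozoites, 100 cells per well, were exposed to compounds for 48 hrs at 37 deg C under anaerobic conditions; viability was then read as ATP content by bioluminescence after 15-30 min at room temperature.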
VP16 counter: counter-screen for ROR gamma inhibitors: Gal4-VP16 reporter; 310,000 compounds, 3.5% hits; Drosophila S2 Gal4-VP16 UAS-luciferase, luminescence, 20 h; Potency, µM (series often up to 53.6 µM), without a hit: at the top dose activity, negative = inhibition, actives largely listed as inhibitors;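 note: Gal4-VP16 expression switched on by copper sulfate through the metallothionein promoter; potency is the fitted concentration of half-maximal effect; % is set by controls: 0 for no effect and ±100 for the full control effect; nearly all actives have a fitted effect of over 50% in size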
ELG1 DNA repair: ELG1-dependent DNA repair inhibition; HEK293T ELG1-luciferase reporter, luminescence, 16 h; DNA damage induced by 5-fluorouridine; Potency, µM (doses to about 46.1 µM), without a hit: at the top dose activity change, negative = inhibition, hits mostly inhibitors; 330,000 compounds, 2.3% hits; AID 504467; note: potency is the fitted concentration of half-maximal effect; % is set by controls: 0 for no effect and ±100 for the full control effect; nearly all actives have a fitted effect of over 55% in size
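Quantitative HTS, concentration-response format. 2,000 cells/well co-treated with 5-fluorouridine and compound, 16 hr in 5% CO2 at 37 °C; ONE-Glo luminescence read after 30 min.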
p53 reactivation: restores transcriptional activity of mutant p53 | Potency, µM (doses to about 92.2 µM), without a hit: top-dose activity change, positive = activation, hits mostly activators | 320,000 compounds, 0.063% hits | H1299 p53-A138V BP100-luciferase reporter, luminescence, 24 h; note: potency is the fitted concentration of half-maximal effect; % of control where 0% means no effect; nearly all actives have a fitted effect of over 45% in size
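p53-null H1299 cells stably carrying temperature-sensitive p53-A138V and a BP100-luciferase reporter were pinned with compounds (4-point, 1:5 series) and held 24 hrs at 37 deg C. Luminescence was read 10 min after detection reagent.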
BRCA1 expr up: BRCA1 expression activation. Potency, µM (series often up to 46.1 µM), for inactives: at the highest dose activation, hits mostly activators. AID 624202. 380,000 compounds, 1.1% hits. MCF7-BRCA1-FFLuc reporter, luminescence, 48 h; response scale: scaled: vehicle 0%, 10 µM genistein 100%; note: potency is the fitted concentration of half-maximal effect; nearly all actives have a fitted effect of over 80% in size
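Luminescence from a BRCA1-driven firefly luciferase in MCF7 cells was read after 48 h compound exposure at 37 C. Data normalized against DMSO and a 10microM genistein activation control, then curve-fitted across the titration.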
Starred values were filed as active, the others as inactive; ? = inconclusive; / = no result shown; [ ] = another dose, or the depositor's remark. A selection: hits, their analogues and other compounds. The true share with any hit is near 7.6%. Unless noted, calls come from the whole dose curve; as a rule, active = well fitted curve in the direction sought with a large enough effect; inconclusive = small, poorly fitted or top-dose-only effect, or another doubt; inactive = no such curve, though single readings can be large; an effect the other way counts as inactive or inconclusive.

SMILES	RORgamma inh	Giardia kill	VP16 counter	ELG1 DNA repair	p53 reactivation	BRCA1 expr up
COc1ccc(-n2nc3c(c2NC(C)=O)CS(=O)(=O)C3)cc1	-10.0%	-0.8	2.0%	10.7%	-0.9%	0.2%
CCN(CC)C(=O)c1ccc2c(c1)N(Cc1ccccc1F)C(=O)c1ccccc1S2=O (configuration not stated)	/	/	/	/	/	22.3%
COc1cccc(CC(=O)NCCCSc2ccccc2)c1	5.4%	7.3	?	-2.6%	-3.9%	10.2%
Cc1ccc2nc(-c3ccc(NC(=O)COC(=O)c4ccc(=O)[nH]c4)cc3)sc2c1	0.282µM*	-16.5	5.01µM*	?	?	-28.1%
O=C(COn1nnc2ccc(C(F)(F)F)cc21)Nc1nnc(-c2ccccc2)o1	7.08µM*	1.7	4.47µM*	1.2%	3.4%	-20.0%
CC1CCCCC1NC(=O)CCCn1c(=S)[nH]c2ccccc2c1=O (configuration not stated)	?	26.0	12.1%	-18.0%	1.2%	-28.9%
O=C(Cn1cnc2c(nnn2-c2cccc(Cl)c2)c1=O)NCc1ccccc1	0.8%	-21.9	-0.5%	7.0%	-1.3%	-18.6%
COc1ccc(/C=C2/SC(=S)N(CCCC(=O)Nc3cccc(O)c3)C2=O)cc1	0.316µM*	-6.2	2.51µM*	-17.4%	?	-86.1%
S=C(NC1CCCCC1)NN(c1ccccc1)c1ccccc1	2.51µM*	8.3	5.62µM*	5.8%	4.9%	-46.0%
COc1ccc(NC(=O)CCCN2C(=O)/C(=C\c3ccco3)SC2=S)cc1	11.2µM*	9.6	?	?	?	-76.8%
COc1cccc2c3c(c(C)nc12)CC(CO)O3 (configuration not stated)	-0.3%	/	0.7%	/	/	/
COCCNC(=S)NN(c1ccccc1)c1ccccc1	7.94µM*	8.3	?	5.9%	4.4%	-3.6%
c1c2c(cc3sc(N4CCOCC4)nc13)OCCO2	3.55µM*	?	4.47µM*	?	-14.1%	-93.7%
CC(C)[C@@H](CC(=O)N[C@@H]1CCNC[C@H]1C(=O)N[C@H](CC(=O)N[C@@H](CCC(=O)O)CC(=O)O)Cc1ccccc1)NC(=O)C[C@H](CO)NC(=O)[C@@H]1CCCC[C@H]1N	-3.3%	/	-0.9%	/	/	/
CCNc1nc(OCC)nc(N2CCC(Cc3ccccc3)CC2)n1	5.62µM*	-20.4	3.98µM*	-0.9%	4.4%	-16.7%
Cn1c(CSCc2ccccc2Cl)n[nH]c1=S	-13.7%	-14.4	-9.1%	6.6%	9.4%	61.5%
CC(=O)N1CCN(c2ccc(NC(=S)NC(=O)c3ccc(C)c([N+](=O)[O-])c3)cc2)CC1	?	-11.1	7.94µM*	20.6µM*	-2.4%	-12.2%
Cn1cccc1CNC(=O)Nc1ccc(Cl)c(Cl)c1	39.4%	23.9	18.0%	?	21.8%	2.24µM*
O=C(CN1CCc2ccccc2C1)Nc1ccc(F)cc1	-0.5%	6.0	-6.2%	2.2%	9.6%	-6.1%
COc1ccc(C(C)(C)C)cc1S(=O)(=O)NCC1CCCO1 (configuration not stated)	/	-4.9	/	/	/	-2.6%
CCOc1ccc(/C=N/Nc2nc(N3CCCC3)nc(N3CCCC3)n2)cc1OC	12.6µM*	-1.4	?	?	0.5%	-22.5%
c1ccc2c(c1)nc(-c1ccncc1)n2CCNc1nc(CN2CCCCC2)cs1	8.5%	18.3	-7.8%	24.9%	/	4.6%
O=C(Cc1ccc([N+](=O)[O-])cc1)N1N=C(C2CC2)CC1(O)C(F)(F)F (configuration not stated)	15.8µM*	9.9	?	-2.4%	1.0%	-11.4%
CCOC(=O)Cc1csc(NC(=O)CCCC(=O)O)n1	3.8%	9.7	3.3%	14.0%	-0.6%	3.6%
CCOC(=O)c1c(C)nc2sc3c(=O)n(-c4ccc(C(C)=O)cc4)nnc3c2c1-c1ccc(Cl)cc1	9.6%	32.0	4.8%	?	7.8%	-39.1%
SMILES	RORgamma inh	Giardia kill	VP16 counter	ELG1 DNA repair	p53 reactivation	BRCA1 expr up
Cc1cc(N2CCN(c3ccccc3)CC2)n2c(n1)nc1ccccc12	-0.3%	-3.6	-4.6%	?	-0.9%	-4.3%
Cc1ccc(C)c(NS(=O)(=O)c2c(C)nc3sccn3c2=O)c1	-16.4%	-15.0	-1.2%	16.6%	2.8%	1.9%
C(=N\Nc1nncc2ccccc12)/c1ccccn1	1.41µM*	-0.9	3.55µM*	?	78.8%	-70.1%
CC(C)[C@H](NC(=O)c1ccccc1)C(=O)Nc1ccc2c(c1)OCO2	/	20.9	/	?	28.1%	-17.5%
O=C(c1ccccc1)c1ccc(O)c(O)c1O	/	-5.8	/	/	/	10.5%
Cc1ccc(S(=O)(=O)NC(=O)N(CCC#N)Cc2ccccc2)cc1	0.7%	-3.6	-8.2%	-2.5%	16.1%	-1.4%
COc1cccc(NC(=S)N2c3ccccc3CC2C)c1 (configuration not stated)	22.4µM*	15.4	?	-1.5%	-4.5%	-34.7%
CCn1c(C(=O)N2CCCC(C(=O)NCCCc3ccccc3)C2)cc2sccc21 (configuration not stated)	?	-5.5	11.2µM*	20.6µM*	2.0%	-54.9%
Cc1ccc(NC(=S)C2=C(O)c3sccc3N(C)S2(=O)=O)cc1	12.6µM*	0.5	15.8µM*	4.1%	5.3%	-29.9%
CCCCNC(=S)NNC(=O)c1sccc1C	1.41µM*	-4.1	-22.4%	3.5%	4.0%	-1.2%
COc1ccc(CN2CCN(C(=O)Cn3nc(C)n4cccc4c3=O)CC2)c(OC)c1OC	9.1%	-2.1	4.1%	?	-1.4%	-3.8%
O=c1[nH]nc(-c2cccs2)c2ccccc12	8.0%	-11.8	1.9%	1.9%	-2.6%	-33.6%
C=CCn1nnnc1SCC(=O)Nc1ccc(OC)cc1	11.3%	0.1	-4.1%	24.9%	-2.9%	12.3%
CCCn1c(C(C)Nc2nc(-c3cccc(Br)c3)cs2)nc2ccccc21 (configuration not stated)	4.47µM*	-2.3	?	?	/	-5.0%
Cc1cn(C2CC3OCC(NC(=O)C(Cc4ccccc4)NC(=O)OC(C)(C)C)C3O2)c(=O)[nH]c1=O (configuration not stated)	-8.3%	2.3	-7.9%	/	/	/
COc1ccc(Nc2nc(NCc3ccco3)nc(N/N=C/c3ccccc3)n2)cc1	10.1%	16.6	-17.5%	2.59µM*	-1.7%	-23.9%
Cc1c(C(=O)NCc2ccccc2CN2CCCC2)oc2ccccc12	/	4.0	/	0.2%	3.3%	-42.0%
CC(C)C[C@@H](NC(=O)[C@H](Cc1ccccc1)NC(=O)c1cnccn1)B(O)O	0.0079µM*	/	?	/	/	/
CCCCN1C(=O)C(CC(=O)NCC2CCCCC2)CC(C(=O)N(C)C)=C1C (configuration not stated)	/	/	/	/	/	0.9%
Cc1ccc(S(=O)(=O)N(CC(O)Cn2c3ccccc3c3ccccc32)c2cccc(C(=O)NCCO)c2)cc1 (configuration not stated)	/	/	/	/	/	-59.7%
